The supplement of paper PMC6555819

How the values were obtained:
Assay in all cases: PBM binding z-score (relative to random genomic background probes); higher = stronger binding; sequences stand for … in GC…GCGATTGACAGCGTAGAATGAAGG
[1] = test system: FXR:RXRa (NR concentration 270 nM, RXRa partner concentration 90 nM)
Outline: (§1)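 Binding z-scores take random background probes as their reference. They come from custom Agilent 4×180K protein-binding microarrays incubated 1 h with ligand-free nuclear receptor dimers, with antibodies against each partner (one per run) detecting binding. Scanned fluorescence was regression-normalized.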

[2] = test system: LXRa:RXRa (NR concentration 270 nM, RXRa partner concentration 90 nM)
Outline: as §1

[3] = test system: LXRa homodimer (NR concentration 270 nM)
Outline: as §1

[4] = test system: LXRb:RXRa (NR concentration 270 nM, RXRa partner concentration 90 nM)
Outline: as §1

[5] = test system: LXRb homodimer (NR concentration 270 nM)
Outline: as §1

[6] = test system: PPARa:RXRa (NR concentration 270 nM, RXRa partner concentration 90 nM)
Outline: as §1

[7] = test system: PPARg:RXRa (NR concentration 180 nM, RXRa partner concentration 90 nM)
Outline: as §1

[8] = test system: PPARg:RXRa 270nM:90nM, anti-RXR (NR concentration 270 nM, RXRa partner concentration 90 nM)
Outline: as §1

[9] = test system: PPARg:RXRa 30nM:10nM, anti-RXR (NR concentration 30 nM, RXRa partner concentration 10 nM)
Outline: as §1

[10] = test system: PPARg:RXRa 90nM:30nM, anti-RXR (NR concentration 90 nM, RXRa partner concentration 30 nM)
Outline: as §1

[11] = test system: PPARg:RXRa DBDmut IVT, anti-RXR (DBD mutation: RXRa K156A/R161A, NR concentration 270 nM, RXRa partner concentration 90 nM)
Outline: as §1

[12] = test system: PPARg:RXRa IVT, anti-PPARg (NR concentration 270 nM, RXRa partner concentration 90 nM)
Outline: as §1

[13] = test system: PPARg DBDmut:RXRa IVT, anti-PPARg (DBD mutation: PPARg1 K132A/R137A, NR concentration 270 nM, RXRa partner concentration 90 nM)
Outline: as §1

[14] = test system: PPARg DBDmut IVT, anti-PPARg (DBD mutation: PPARg1 K132A/R137A, NR concentration 270 nM)
Outline: as §1

[15] = test system: PPARg homodimer (NR concentration 180 nM)
Outline: as §1

[16] = test system: PXR:RXRa (NR concentration 270 nM, RXRa partner concentration 90 nM)
Outline: as §1

[17] = test system: PXR homodimer (NR concentration 270 nM)
Outline: as §1

[18] = test system: RARa:RXR (NR concentration 270 nM, RXRa partner concentration 90 nM)
Outline: as §1

[19] = test system: RARa homodimer (NR concentration 270 nM)
Outline: as §1

[20] = test system: RARb:RXRa (NR concentration 270 nM, RXRa partner concentration 90 nM)
Outline: as §1

Sequence | PBM binding z-score [1] | PBM binding z-score [2] | PBM binding z-score [3] | PBM binding z-score [4] | PBM binding z-score [5] | PBM binding z-score [6] | PBM binding z-score [7] | PBM binding z-score [8] | PBM binding z-score [9] | PBM binding z-score [10] | PBM binding z-score [11] | PBM binding z-score [12] | PBM binding z-score [13] | PBM binding z-score [14] | PBM binding z-score [15] | PBM binding z-score [16] | PBM binding z-score [17] | PBM binding z-score [18] | PBM binding z-score [19] | PBM binding z-score [20]
CCTACTGGGCCAAAAAGCTCATTGATGCCGATAA | -0.506 | -0.69 | -0.717 | -0.724 | -1.22 | -0.251 | 0.473 | 1.24 | -0.429 | 0.564 | 3.38 | 2.11 | -0.849 | -0.936 | -0.703 | -0.847 | -0.417 | -1.01 | -0.487 | -0.356
AGTCAAAGTTCATCTAGGTAATGTAAGATATGCT | 6.48 | 6.26 | 5.38 | 4.07 | 1.98 | 4.95 | 6.59 | 6.48 | 3.67 | 5.42 | 1.01 | 3.31 | 1.3 | 1.47 | 2.6 | 5.28 | 6.34 | 3.72 | 1.8 | 4.94
AGAATGAGGTTAAGAACAGGGAAACAGAATACAT | 2.13 | 1.7 | 0.291 | 1.87 | 0.264 | 3.18 | 2.15 | 2.05 | 0.811 | 1.34 | 2.35 | 2.23 | 1.48 | 0.955 | 0.811 | 1.13 | 0.635 | 1.61 | 0.514 | 1.87
AAAATGAGGTTACCAAAGATCAGGGAAACGCTTG | 2.21 | 6.37 | -0.0548 | 3.4 | -0.136 | 3.71 | 3.49 | 3.24 | 1.2 | 2.53 | 4.97 | 4.33 | 2.73 | 0.928 | 0.63 | 1.71 | 0.241 | 2.47 | -0.123 | 2.31
ATCTCTAGGTAAAAGTACAGTGAATCCCGAGGAT | 0.212 | 0.0141 | 0.0637 | -0.267 | 0.728 | 0.877 | 1.98 | 3.02 | 1.49 | 3.07 | 1.64 | 1.67 | 1.14 | 1.43 | 0.118 | -0.149 | 0.313 | -0.057 | 1.08 | 0.298
AGAACGAGGGCAATGAGTTGATATCACGGGTGGC | 0.383 | 0.334 | -0.363 | -0.00546 | -0.245 | 1.52 | 1.86 | 1.07 | 0.219 | 0.833 | 3.27 | 2.39 | 0.947 | -0.37 | 0.0848 | 1.68 | 4.4 | 0.557 | -0.0418 | 1.95
ATAGGTAGGTTATCGGGTCATTCAGTTTGCGCAT | 3.2 | 3.22 | 1.93 | 3.17 | 1.52 | 3.82 | 4.18 | 4.48 | 1.91 | 3.81 | 4.9 | 5.09 | 1.49 | 1.46 | 2.74 | 3.9 | 7.44 | 3.76 | 2.57 | 2.62
AGAACGAGGGCACGCTGAGTTGATAGCCGAGTAG | 0.799 | 0.509 | -0.574 | 0.154 | -0.961 | 2.17 | 2.04 | 1.7 | -0.0721 | 0.936 | 4.46 | 4.04 | 0.489 | 0.266 | 0.0307 | 1.21 | -0.287 | 0.916 | -0.217 | 2.42
GATACAGGGTCAGCTAGAAGCCAGAGTATGGAAA | 4.4 | 2.38 | -0.483 | 2.13 | -0.479 | 4.45 | 3.76 | 3.04 | 1.33 | 1.83 | 1.32 | 2.21 | -0.0163 | -0.227 | 2.08 | 1.64 | 0.0123 | 2.84 | -0.0258 | 3.78
CAAACTAGGTCAAAGGTCAAAGGCGAGCCAACCA | 8.49 | 7.21 | 4.91 | 7.14 | 2.68 | 7.65 | 14.2 | 11.5 | 14.7 | 13.9 | 8.87 | 9.3 | 4.87 | 2.24 | 4.33 | 6.93 | 1.55 | 9.2 | 2.6 | 5.86
TCTATTAGTTGATTACGGCAACCGAAACAGCGGA | 0.899 | 0.638 | 0.651 | 0.546 | 0.998 | 0.921 | 0.134 | 1.95 | 3.63 | 3.1 | 2.26 | 0.246 | 1.27 | 1.25 | 1.11 | 0.471 | 0.751 | 0.595 | 1.59 | 0.331
CCTGCTAGGTCAATGGTCAGCGAAAGCAGCTCGC | 2.75 | 2.4 | -0.241 | 1.4 | 0.134 | 3.37 | 5.06 | 5.2 | 3.2 | 5.18 | 4.19 | 4.06 | 0.555 | -0.25 | 1.7 | 0.865 | -0.255 | 1.87 | -0.0474 | 3.71
CGAACTAGGTCATTGACTGGACAGTGAATAGTAA | 4.77 | 2.75 | 0.235 | 1.83 | -0.381 | 4.74 | 7.36 | 6.43 | 3.34 | 5.78 | 8.06 | 8.06 | 5.21 | 5.65 | 0.956 | 0.89 | 0.0623 | 1.78 | 0.262 | 3.52
TCGAGTAGGATAGGGGCATTCAGAATGGCGTCGA | 0.0392 | -0.388 | -0.671 | 0.283 | -0.491 | 0.262 | 0.0969 | 0.573 | 0.884 | 0.812 | 0.794 | -0.24 | -0.499 | -1.34 | 0.0464 | -0.136 | -0.0675 | -0.134 | -0.862 | 0.225
AGAATGAGGTTATACGTAGATCTGGGAAGAAAGT | 2.02 | 1.53 | -0.23 | 1.2 | -0.294 | 3.14 | 1.88 | 2 | 0.653 | 1.38 | 3.58 | 2.08 | 0.645 | 0.965 | 0.546 | 0.994 | 0.44 | 1.5 | -0.128 | 1.23
